Common to all, as to assay: DAPPL (digital affinity profiling via proximity ligation, sequencing); 10 mM Tris-HCl pH 7.5, 50 mM NaCl, 1 mM DTT, 4% glycerol, room temperature, 30 min; GST-TFs on glutathione beads, 16-mer random dsDNA library, 0.1% formaldehyde crosslink after washing; high values mean tight binding
Holding throughout (conditions): protein: recombinant; tags: N-terminal GST; dsDNA, one strand shown

For one assay, the target named is T1, FLI1 (Homo sapiens, UniProt Q01543 1-452).
T1 sequence: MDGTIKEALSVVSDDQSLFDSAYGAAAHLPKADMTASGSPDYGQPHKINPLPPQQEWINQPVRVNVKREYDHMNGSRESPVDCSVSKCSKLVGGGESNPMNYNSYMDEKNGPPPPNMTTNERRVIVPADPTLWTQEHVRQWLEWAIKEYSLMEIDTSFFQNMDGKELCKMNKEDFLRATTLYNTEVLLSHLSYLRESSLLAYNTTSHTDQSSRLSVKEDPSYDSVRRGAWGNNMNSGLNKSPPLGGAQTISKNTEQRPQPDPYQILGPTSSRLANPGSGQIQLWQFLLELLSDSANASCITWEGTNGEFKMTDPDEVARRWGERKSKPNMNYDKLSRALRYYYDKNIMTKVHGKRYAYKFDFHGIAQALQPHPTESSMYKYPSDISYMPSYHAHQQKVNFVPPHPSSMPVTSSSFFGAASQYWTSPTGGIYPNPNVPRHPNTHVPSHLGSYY
The gist of the method:
(§1)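 Binding signal is given per hexamer as its read frequency for a factor divided by its frequency in the tag-only sample. GST-fused human transcription factors were expressed in yeast, captured on glutathione beads, barcoded with DNA and pooled with that sample, then incubated with 200 nmole of a 16-mer random double-stranded DNA library in Tris/NaCl/DTT/glycerol buffer for 30 min at room temperature. The pools were then washed, crosslinked, proximity-ligated, amplified by PCR and sequenced on an Illumina NextSeq500.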

The next assay deals with T2, ELK1 (Homo sapiens, UniProt P19419 1-428).
T2 sequence: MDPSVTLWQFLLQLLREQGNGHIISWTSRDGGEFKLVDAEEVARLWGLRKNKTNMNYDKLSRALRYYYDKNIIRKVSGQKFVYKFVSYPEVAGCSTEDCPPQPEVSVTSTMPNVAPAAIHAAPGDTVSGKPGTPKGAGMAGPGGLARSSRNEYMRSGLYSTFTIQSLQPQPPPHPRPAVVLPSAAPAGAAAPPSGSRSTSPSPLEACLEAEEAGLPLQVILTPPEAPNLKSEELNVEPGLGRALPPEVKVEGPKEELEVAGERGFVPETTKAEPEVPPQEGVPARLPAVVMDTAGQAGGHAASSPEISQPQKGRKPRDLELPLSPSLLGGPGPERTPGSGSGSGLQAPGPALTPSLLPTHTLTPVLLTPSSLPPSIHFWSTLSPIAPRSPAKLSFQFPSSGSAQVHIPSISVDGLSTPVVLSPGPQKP
The gist of the method: as §1

In another assay the target is T3, GABPA (Homo sapiens, UniProt Q06546 1-454).
T3 sequence: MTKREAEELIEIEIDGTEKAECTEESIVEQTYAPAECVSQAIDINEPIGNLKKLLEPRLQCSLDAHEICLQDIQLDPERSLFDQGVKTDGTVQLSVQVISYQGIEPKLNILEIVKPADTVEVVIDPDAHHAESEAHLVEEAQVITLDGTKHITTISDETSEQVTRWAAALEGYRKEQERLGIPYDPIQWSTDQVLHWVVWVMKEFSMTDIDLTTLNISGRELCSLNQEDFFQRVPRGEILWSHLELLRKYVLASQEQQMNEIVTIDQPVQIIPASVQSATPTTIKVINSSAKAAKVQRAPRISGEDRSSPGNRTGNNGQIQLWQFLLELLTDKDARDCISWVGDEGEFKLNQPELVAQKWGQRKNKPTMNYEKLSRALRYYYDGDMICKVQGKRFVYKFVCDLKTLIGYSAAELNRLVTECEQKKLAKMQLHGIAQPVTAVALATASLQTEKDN
The gist of the method:
as §1

The next assay concerns the target T4, ERG (Homo sapiens, UniProt P11308 1-479).
T4 sequence: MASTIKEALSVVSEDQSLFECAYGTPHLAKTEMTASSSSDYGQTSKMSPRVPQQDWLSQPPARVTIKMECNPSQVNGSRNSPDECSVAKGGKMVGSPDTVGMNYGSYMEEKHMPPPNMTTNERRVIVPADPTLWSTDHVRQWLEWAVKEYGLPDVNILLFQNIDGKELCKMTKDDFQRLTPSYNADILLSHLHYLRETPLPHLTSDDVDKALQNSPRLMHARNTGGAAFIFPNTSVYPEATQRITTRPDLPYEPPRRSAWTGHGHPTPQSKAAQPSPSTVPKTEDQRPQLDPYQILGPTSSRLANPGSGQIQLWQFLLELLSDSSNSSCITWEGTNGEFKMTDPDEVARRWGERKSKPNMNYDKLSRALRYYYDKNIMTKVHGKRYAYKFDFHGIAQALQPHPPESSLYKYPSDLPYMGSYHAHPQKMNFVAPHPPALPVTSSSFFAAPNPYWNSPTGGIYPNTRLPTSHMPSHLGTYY
In short, it runs like this: as §1

The next assay deals with ELF1 (Homo sapiens, UniProt P32519 1-619). The gist of the method: as §1
Sequence of ELF1 (P32519 whole entry): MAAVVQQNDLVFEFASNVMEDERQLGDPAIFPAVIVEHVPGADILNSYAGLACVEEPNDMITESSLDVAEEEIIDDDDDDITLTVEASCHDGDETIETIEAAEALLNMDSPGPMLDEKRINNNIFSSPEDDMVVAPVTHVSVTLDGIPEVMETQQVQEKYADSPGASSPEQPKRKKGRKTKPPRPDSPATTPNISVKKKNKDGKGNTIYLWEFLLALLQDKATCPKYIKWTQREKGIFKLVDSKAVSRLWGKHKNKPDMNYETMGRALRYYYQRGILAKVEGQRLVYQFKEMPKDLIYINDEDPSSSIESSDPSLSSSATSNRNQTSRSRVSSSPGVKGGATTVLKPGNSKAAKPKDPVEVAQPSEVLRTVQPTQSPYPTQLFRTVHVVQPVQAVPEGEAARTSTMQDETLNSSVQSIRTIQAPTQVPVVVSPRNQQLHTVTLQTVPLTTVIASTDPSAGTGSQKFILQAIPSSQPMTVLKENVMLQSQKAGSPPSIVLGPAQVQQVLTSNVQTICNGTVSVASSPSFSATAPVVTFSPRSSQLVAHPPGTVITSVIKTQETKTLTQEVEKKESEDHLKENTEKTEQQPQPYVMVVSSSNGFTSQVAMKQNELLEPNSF
Another assay has as its target T5, EHF (Homo sapiens, UniProt Q9NZC4 1-300).
T5 sequence: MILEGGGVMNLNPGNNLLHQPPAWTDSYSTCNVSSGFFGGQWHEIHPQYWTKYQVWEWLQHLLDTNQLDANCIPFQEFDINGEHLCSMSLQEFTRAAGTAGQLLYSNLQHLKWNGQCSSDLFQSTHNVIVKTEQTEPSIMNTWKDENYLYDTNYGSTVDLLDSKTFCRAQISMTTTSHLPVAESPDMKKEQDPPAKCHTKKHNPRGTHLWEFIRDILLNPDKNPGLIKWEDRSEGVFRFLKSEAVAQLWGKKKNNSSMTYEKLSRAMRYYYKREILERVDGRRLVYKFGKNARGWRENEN
In short, it runs like this: as §1

A further assay has as its target SPI1 (Homo sapiens, UniProt P17947 1-270). In short, it runs like this:
as §1

For a further assay, the target named is SPIB (Homo sapiens, UniProt Q01892 1-262). The gist of the method: as §1
Sequence of SPIB (Q01892 whole entry): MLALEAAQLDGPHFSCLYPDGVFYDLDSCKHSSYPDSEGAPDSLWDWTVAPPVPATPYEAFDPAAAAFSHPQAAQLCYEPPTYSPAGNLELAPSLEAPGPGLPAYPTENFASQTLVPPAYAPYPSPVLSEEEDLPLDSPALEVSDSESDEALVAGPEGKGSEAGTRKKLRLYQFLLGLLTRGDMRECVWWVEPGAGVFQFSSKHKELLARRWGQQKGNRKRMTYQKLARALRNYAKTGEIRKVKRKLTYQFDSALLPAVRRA
In the next assay the target is T6, ELK3 (Homo sapiens, UniProt P41970 1-407).
T6 sequence: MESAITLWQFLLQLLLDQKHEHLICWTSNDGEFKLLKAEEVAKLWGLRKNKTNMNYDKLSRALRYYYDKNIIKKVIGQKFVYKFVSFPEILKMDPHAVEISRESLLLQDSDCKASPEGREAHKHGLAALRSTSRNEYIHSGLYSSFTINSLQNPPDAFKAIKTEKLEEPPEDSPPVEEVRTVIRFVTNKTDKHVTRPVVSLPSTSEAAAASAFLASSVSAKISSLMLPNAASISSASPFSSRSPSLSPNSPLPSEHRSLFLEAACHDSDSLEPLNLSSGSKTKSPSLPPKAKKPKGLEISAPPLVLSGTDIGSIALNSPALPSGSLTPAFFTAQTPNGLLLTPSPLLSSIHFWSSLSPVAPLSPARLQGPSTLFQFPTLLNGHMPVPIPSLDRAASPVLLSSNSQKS
The gist of the method:
as §1

A further assay concerns the target T7, FEV (Homo sapiens, UniProt Q99581 1-238).
T7 sequence: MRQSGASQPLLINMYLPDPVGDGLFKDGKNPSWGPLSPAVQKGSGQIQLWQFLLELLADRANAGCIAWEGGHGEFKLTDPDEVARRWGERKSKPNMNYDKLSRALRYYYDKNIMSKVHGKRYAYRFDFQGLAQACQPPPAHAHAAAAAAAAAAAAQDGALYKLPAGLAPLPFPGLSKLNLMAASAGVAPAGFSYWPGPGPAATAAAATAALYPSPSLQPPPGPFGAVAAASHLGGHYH
In short, it runs like this:
as §1

A further assay deals with ETV5 (Homo sapiens, UniProt P41161 1-510). In short, it runs like this: as §1
Sequence of ETV5 (P41161 whole entry): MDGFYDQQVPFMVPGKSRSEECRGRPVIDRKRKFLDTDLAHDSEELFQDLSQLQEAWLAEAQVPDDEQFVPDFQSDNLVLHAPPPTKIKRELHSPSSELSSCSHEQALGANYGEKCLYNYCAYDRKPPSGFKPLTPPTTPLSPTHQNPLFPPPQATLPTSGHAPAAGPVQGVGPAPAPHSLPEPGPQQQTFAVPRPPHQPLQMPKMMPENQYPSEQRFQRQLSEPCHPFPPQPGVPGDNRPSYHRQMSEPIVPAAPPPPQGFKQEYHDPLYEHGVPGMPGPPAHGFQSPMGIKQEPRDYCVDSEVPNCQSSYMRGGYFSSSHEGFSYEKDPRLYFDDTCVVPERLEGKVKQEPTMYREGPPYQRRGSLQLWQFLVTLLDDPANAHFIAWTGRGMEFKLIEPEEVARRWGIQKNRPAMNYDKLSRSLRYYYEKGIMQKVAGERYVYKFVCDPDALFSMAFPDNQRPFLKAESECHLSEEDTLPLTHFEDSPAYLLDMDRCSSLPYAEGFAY
The next assay deals with T8, SPIC (Homo sapiens, UniProt Q8N5J4 1-248).
T8 sequence: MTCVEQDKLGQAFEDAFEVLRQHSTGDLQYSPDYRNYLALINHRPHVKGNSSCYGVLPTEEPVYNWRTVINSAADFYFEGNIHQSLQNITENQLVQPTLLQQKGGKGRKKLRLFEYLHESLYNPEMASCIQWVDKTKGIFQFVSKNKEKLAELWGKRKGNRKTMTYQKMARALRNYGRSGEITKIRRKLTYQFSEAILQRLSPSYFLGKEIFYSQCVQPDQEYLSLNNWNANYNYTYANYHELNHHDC
In short, it runs like this:
as §1

Another assay addresses ELF4 (Homo sapiens, UniProt Q99607 1-663). In short, it runs like this:
as §1

For the next assay, the target named is T9, ELK4 (Homo sapiens, UniProt P28324-2 1-405).
T9 sequence: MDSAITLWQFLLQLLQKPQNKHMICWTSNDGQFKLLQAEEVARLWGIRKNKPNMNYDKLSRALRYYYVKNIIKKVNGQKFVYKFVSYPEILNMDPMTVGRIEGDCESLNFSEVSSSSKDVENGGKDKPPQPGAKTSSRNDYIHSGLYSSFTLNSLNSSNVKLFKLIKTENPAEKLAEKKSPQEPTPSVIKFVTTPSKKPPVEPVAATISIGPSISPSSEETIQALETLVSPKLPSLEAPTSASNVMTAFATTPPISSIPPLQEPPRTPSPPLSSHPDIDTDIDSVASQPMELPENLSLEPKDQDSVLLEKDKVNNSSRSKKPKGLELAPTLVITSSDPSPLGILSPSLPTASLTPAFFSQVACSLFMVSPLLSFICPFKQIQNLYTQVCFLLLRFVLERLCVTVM
In short, it runs like this:
as §1

The next assay deals with T10, ETV2 (Homo sapiens, UniProt O00321 1-342).
T10 sequence: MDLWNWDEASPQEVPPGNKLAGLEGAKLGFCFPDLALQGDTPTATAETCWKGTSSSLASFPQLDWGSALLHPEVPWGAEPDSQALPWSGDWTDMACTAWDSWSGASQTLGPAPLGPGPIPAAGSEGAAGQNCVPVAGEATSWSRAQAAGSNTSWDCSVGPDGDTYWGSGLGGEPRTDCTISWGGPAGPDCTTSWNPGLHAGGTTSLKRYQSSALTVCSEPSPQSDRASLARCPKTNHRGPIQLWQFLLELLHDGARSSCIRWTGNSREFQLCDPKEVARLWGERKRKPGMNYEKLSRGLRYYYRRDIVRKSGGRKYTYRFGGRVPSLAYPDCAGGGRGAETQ
In short, it runs like this: as §1

The next assay concerns the target T11, ELF3 (Homo sapiens, UniProt P78545 1-371).
T11 sequence: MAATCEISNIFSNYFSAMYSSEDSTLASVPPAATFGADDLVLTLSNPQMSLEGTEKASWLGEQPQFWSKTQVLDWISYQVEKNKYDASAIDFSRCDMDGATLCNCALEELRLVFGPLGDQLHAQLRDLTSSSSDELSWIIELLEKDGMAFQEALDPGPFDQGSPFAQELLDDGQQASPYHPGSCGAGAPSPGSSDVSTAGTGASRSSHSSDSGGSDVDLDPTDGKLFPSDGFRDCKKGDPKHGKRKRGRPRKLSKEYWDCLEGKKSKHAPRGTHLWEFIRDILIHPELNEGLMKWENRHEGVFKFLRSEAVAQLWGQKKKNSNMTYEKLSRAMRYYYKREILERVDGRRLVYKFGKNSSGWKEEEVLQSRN
The gist of the method: as §1

In another assay the target is CRX (Homo sapiens, UniProt O43186 1-299). The gist of the method: as §1
Sequence of CRX (O43186 whole entry): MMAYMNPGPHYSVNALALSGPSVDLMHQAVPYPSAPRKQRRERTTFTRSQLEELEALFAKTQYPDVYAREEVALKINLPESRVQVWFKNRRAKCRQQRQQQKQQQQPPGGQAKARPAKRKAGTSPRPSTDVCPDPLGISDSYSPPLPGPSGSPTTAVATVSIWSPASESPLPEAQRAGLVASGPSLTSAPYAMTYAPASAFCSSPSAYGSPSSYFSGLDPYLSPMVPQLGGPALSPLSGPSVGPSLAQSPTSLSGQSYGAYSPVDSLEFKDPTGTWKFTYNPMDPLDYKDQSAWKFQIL
The target of the next assay is ETV1 (Homo sapiens, UniProt P50549 1-477). The gist of the method:
as §1

Sequence of ELF4 (Q99607 whole entry): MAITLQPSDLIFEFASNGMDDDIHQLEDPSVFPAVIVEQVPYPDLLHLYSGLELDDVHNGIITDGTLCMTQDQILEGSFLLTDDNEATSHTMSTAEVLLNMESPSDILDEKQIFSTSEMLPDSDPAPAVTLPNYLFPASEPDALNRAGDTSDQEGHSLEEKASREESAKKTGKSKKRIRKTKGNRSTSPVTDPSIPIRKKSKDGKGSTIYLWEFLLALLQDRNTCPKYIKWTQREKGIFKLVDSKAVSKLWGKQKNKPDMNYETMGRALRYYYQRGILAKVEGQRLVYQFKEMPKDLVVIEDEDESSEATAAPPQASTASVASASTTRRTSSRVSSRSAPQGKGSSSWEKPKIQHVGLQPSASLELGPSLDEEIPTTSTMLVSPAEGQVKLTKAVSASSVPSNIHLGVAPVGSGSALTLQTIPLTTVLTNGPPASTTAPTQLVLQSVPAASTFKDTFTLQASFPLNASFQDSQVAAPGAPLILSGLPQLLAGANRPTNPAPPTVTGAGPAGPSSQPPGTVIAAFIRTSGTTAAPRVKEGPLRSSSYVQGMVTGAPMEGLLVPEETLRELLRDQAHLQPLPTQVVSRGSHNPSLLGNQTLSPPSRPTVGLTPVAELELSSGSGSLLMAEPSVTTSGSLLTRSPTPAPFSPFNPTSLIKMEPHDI
Sequence of ETV1 (P50549 whole entry): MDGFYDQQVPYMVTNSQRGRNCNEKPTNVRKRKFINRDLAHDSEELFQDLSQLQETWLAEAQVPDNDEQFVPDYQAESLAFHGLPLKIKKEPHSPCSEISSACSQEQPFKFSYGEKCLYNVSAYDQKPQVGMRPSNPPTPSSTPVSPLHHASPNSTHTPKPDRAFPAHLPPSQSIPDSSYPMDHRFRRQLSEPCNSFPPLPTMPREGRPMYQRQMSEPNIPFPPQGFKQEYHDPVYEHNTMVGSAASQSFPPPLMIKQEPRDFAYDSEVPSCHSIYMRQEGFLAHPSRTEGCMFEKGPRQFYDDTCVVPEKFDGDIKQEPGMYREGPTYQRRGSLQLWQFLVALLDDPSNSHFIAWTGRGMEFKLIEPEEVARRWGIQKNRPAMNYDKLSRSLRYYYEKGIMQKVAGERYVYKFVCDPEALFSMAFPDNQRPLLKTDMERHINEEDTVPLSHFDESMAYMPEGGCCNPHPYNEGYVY

On to ACCACT, for which the binding signal with FLI1 is 1.28 fold enrichment (6-mer frequency, TF over GST control); with ELK1 it was 1.22 fold enrichment (6-mer frequency, TF over GST control); with GABPA it was 1.35 fold enrichment (6-mer frequency, TF over GST control); in the assay with ERG, 1.27 fold enrichment (6-mer frequency, TF over GST control); in the assay with ELF1 it was 1.31 fold enrichment (6-mer frequency, TF over GST control); in the assay with EHF, 1.25 fold enrichment (6-mer frequency, TF over GST control). Further, the binding signal with SPI1 is 1.38 fold enrichment (6-mer frequency, TF over GST control); in the assay with SPIB, 1.19 fold enrichment (6-mer frequency, TF over GST control); in the assay with ELK3, 1.21 fold enrichment (6-mer frequency, TF over GST control); in the assay with FEV it was 1.35 fold enrichment (6-mer frequency, TF over GST control); in the assay with ETV5 it was 1.29 fold enrichment (6-mer frequency, TF over GST control); with SPIC, 1.38 fold enrichment (6-mer frequency, TF over GST control). The binding signal in the assay with ELF4 is 1.31 fold enrichment (6-mer frequency, TF over GST control); with ELK4, 1.29 fold enrichment (6-mer frequency, TF over GST control); with ETV2, 1.27 fold enrichment (6-mer frequency, TF over GST control); in the assay with ELF3, 1.23 fold enrichment (6-mer frequency, TF over GST control); with CRX, 1.04 fold enrichment (6-mer frequency, TF over GST control); with ETV1, 1.2 fold enrichment (6-mer frequency, TF over GST control).

The values above are taken from article PMC7862700, “An all-to-all approach to the identification of sequence-specific readers for epigenetic DNA modifications on cytosine”.
